Where “and” joins values, the source holds several entries; their conditions need not be identical. Identical values can stand only once. In all, about 330,000 compounds went through this assay and about 1,100 (0.33%) were called active. Cut-off read from the data, not from the text of the source: active = inhibition above about 85%; inactive = the rest. Only a selection was taken, and actives are over-represented in it overall.
Assay: growth inhibition of S. aureus RN4220, primary screen, OD600 (AID 1259311);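 note: plate controls were untreated cells for no effect and reference antibiotic for full effect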
Details: OD600, 16 h, active compounds read high
For `Cn1c(NN=Cc2ccccc2)nc2sc3c(c2c1=O)CCC3`, the inhibition was 6.77% (inactive). With `C=CCn1c(CNc2ccccc2)nnc1SCC(=O)NN=Cc1ccccc1O` the inhibition was 1.54% (inactive). For `Cn1cc(Cl)c(C(=O)NNC(=S)Nc2cccc(Cl)c2)n1`, the inhibition was 4.73% (inactive). For `CCOc1cccc(-c2c(C(=O)NN=Cc3ccc(C)o3)nnn2-c2nonc2N)c1`, the inhibition was 4.52% (inactive). For `C1=CC2CCN(Cc3ccccc3)Cc3cccc(c32)C1` (centres undefined), the inhibition was 4.59% (inactive). In the case of `CCCn1c(=O)c(-c2ccccc2)c(O)c2ccccc21`, the inhibition is reported as 4.44% (inactive). With `Cc1cc(C)n(C(=O)CCNC(=O)c2ccccc2Cl)n1` the inhibition was 4.12% (inactive). For `COc1cc(C(=O)NN=Cc2cn(Cc3cccc(F)c3)c3ccccc23)ccc1O`, the inhibition was -2.54% (inactive). For `O=C(CC(O)(C(F)(F)F)C(F)(F)F)Nc1ccc(Cl)c(Cl)c1`, the inhibition was 100% (active). In the case of `CN1CCN(CCNC(=O)Nc2ccc([N+](=O)[O-])cc2)CC1`, the inhibition is reported as 2.31% (inactive). In the case of `Cc1c(CCO)sc[n+]1CC(=O)OC12CC3CC(CC(C3)C1)C2`, the inhibition is reported as 4.95% (inactive). In the case of `N#CC1=C(SCc2ccccc2)NC(=O)C(C#N)C12CCCC2` (centres undefined), the inhibition is reported as 13.6% (inactive). For `COCCNC(=O)C1CCCN1S(=O)(=O)c1cccc2cccnc12` (centres undefined), the inhibition was 6.77% (inactive). With `CC(C)CCn1c(=O)c(C(=O)NN=Cc2cccc(F)c2)c(O)c2ccccc21` the inhibition was 101% (active). For `COc1cccc(C(=O)NCC(=O)NN=Cc2c(C)[nH]c3ccccc23)c1`, the inhibition was 4.11% (inactive). With `N=C1C(c2nc3ccccc3s2)=C(O)CN1NC(=O)c1ccc([N+](=O)[O-])cc1` the inhibition was 31.5% (inactive). With `O=C(O)C(c1ccccc1)N1C(=O)/C(=C\c2ccc(-c3cccc(Cl)c3)o2)SC1=S` (centres undefined) the inhibition was 95.5% (active). With `Cc1nnc(SCC(=O)NC2CCCC2)s1` the inhibition was -0.203% (inactive). With `Cc1cccc(OCC(=O)NC2CC(C)(C)NC(C)(C)C2)c1` the inhibition was -1.7% (inactive). With `CCCCNC(=O)CC1S/C(=N/N=Cc2ccc(OC)cc2)NC1=O` (centres undefined) the inhibition was 10.5% (inactive). For `N#CC1=C(SCc2ccc(C#N)cc2)N=C(N)C(c2nc(-c3ccccc3)cs2)C12CCCCC2` (centres undefined), the inhibition was 98.3% (active). With `Cc1c(CCOC(=O)CC23CC4CC(CC(C)(C4)C2)C3)sc[n+]1Cc1ccc([N+](=O)[O-])cc1` the inhibition was 100% (active) and 99.7% (active). With `O=C(CN1CCSCC1)NN=Cc1ccc(F)cc1F` the inhibition was 6.36% (inactive). For `COc1ccc(C(C)=NNC(=O)C(NC(=O)c2ccccc2)c2n[nH]c(=O)c3ccccc23)c(OC)c1` (centres undefined), the inhibition was 1.72% (inactive). For `O=C1CCC(O)CCN1CCC(Sc1ccccc1)c1ccccc1` (centres undefined), the inhibition was 10.9% (inactive). In the case of `COc1ccc(C(=O)/C=C/c2cccnc2)c(OC)c1`, the inhibition is reported as 2.36% (inactive). With `CC(=NNC(=O)CNC(=O)C1COc2ccccc2O1)c1ccc([N+](=O)[O-])cc1` (centres undefined) the inhibition was 2.91% (inactive). With `CC(C)c1ccc2c(c1)c(SC(C)(C)C)c(CC(C)(C)C(=O)O)n2Cc1ccc(Cl)cc1` the inhibition was 100% (active). In the case of `COc1c(O)ccc(C=NNC(=O)c2ccc3c(c2)OCCO3)c1[N+](=O)[O-]`, the inhibition is reported as 0.97% (inactive).

— PubChem BioAssay AID1259311 (ICCB-Longwood Screening Facility, Harvard Medical School, 2017)
